Results: ChEMBL document CHEMBL3988442, “University of Dundee, Small-Polar-MMV Screening Library” (2021)
About 13,000 (27%) of roughly 48,000 compounds showed an effect of 50% or more. The list shows a part of the results.

Tested on: Wolbachia pipientis
Assay: Anti-Wolbachia Cell-Based Screen
Type: functional
Parameters: scale not given: in the data most compounds retested in dose-response had high values
Details: 5 µM

Going from `O=C(NCc1ccco1)[C@H]1C[C@@H]2CCN(c3cccc(F)c3)C[C@H]2O1.O=C(O)C(F)(F)F` to `Cc1ccc(N2CC[C@H]3C[C@H](C(=O)NCc4ccco4)O[C@@H]3C2)cc1.O=C(O)C(F)(F)F`, the “Percent Effect” value falls from 104.2% to 96.02%.

Going from `O=C(NCc1ccco1)[C@H]1C[C@@H]2CCN(c3ncccn3)C[C@H]2O1.O=C(O)C(F)(F)F` to `O=C(NCc1ccco1)[C@H]1C[C@@H]2CCN(c3ccncn3)C[C@@H]2O1.O=C(O)C(F)(F)F`, the “Percent Effect” value falls from 105.1% to 48.28%.

Compared with `O=C(NCc1ccco1)[C@@H]1COC[C@H]2CN(c3ncc(F)cn3)C[C@H]21.O=C(O)C(F)(F)F`, `Cc1ccc(N2CC[C@H]3C[C@H](C(=O)NCc4ccco4)O[C@H]3C2)nn1.O=C(O)C(F)(F)F` is higher in “Percent Effect” value: 0.4075% for the first, 108.4% for the second.

Compared with `O=C(NCCc1ccncc1)[C@H]1C[C@@H]2CCN(c3nncs3)C[C@H]2O1`, `COCCNC(=O)[C@H]1C[C@@H]2CCN(c3nncs3)C[C@H]2O1.O=C(O)C(F)(F)F` is lower in “Percent Effect” value: 96.02% for the first, -6.597% for the second.

Going from `O=C(NCc1ccco1)[C@H]1C[C@@H]2CCN(c3nncs3)C[C@H]2O1.O=C(O)C(F)(F)F` to `O=C(NCC1CCOCC1)[C@H]1C[C@@H]2CCN(c3nncs3)C[C@@H]2O1.O=C(O)C(F)(F)F`, the “Percent Effect” value falls from 106% to 99.44%.

Going from `COc1ccnc(N2CCN(C(=O)c3csnn3)CC2)n1` to `CCc1nc(C)c(CN2CCN(c3ncnc4scc(C)c34)CC2)[nH]1`, the “Percent Effect” value rises from -4.272% to -4.164%.

First: CCN(CC)C1(Cc2cc(COC)on2)COC1
Second: CCCn1nc2c(cc1=O)CN(Cc1nc(CCOC)no1)CC2
The “Percent Effect” value of the first is lower: -6.864% for the first, 3.931% for the second.

Compared with `CCC(C)(C)NC(=O)c1ccc(-c2ccco2)[nH]c1=O`, `CCC(C)(O)CNC(=O)Nc1ccc(C)cc1Br` (stereo not given) is lower in “Percent Effect” value: -18% for the first, -22.84% for the second.

Going from `Cc1cccc(C)c1NC(=O)CCNC(=O)c1ccoc1` to `Cc1oc(CNC(=O)Cc2cccc(OC(F)F)c2)cc1C(=O)O`, the “Percent Effect” value falls from 6.824% to 1.075%.

Going from `CC(C)CCn1ccc(NC2CCSC2)n1` (stereo not given) to `Cn1c(Cn2cccn2)nnc1C1CCCN(c2ccncc2F)C1` (stereo not given), the “Percent Effect” value rises from -1.669% to 5.271%.

Compared with `O=C(NC[C@H]1OC[C@@H](NCc2ccccc2)[C@@H]1O)Nc1ccc(F)cc1`, `O=C(NCC1(O)CCc2ccccc21)Nc1ccc2c(c1)OCO2` (stereo not given) is higher in “Percent Effect” value: -15.63% for the first, -4.749% for the second.

First: Fc1ccc2[nH]c(CO[C@H]3CN(CC4CC4)C[C@H]3F)nc2c1
Second: CNCCN1C(=O)CC[C@H]2CN(c3ncc(F)cn3)CC[C@H]21
The “Percent Effect” value of the first is lower: -6.025% for the first, -2.163% for the second.

Compared with `O=C(NCC1(c2cccc(F)c2)CC1)N1CCC2(CCOC2)C1` (stereo not given), `CN1C(=O)CCCC12CCCN(C(=O)c1cccc(C(F)(F)F)c1)C2` (stereo not given) is higher in “Percent Effect” value: -9.611% for the first, 112.4% for the second.

First: Cc1nn2c(N3CCC(C(N)=O)CC3)cc(-c3ccccc3)nc2c1C
Second: O=C(NC[C@H]1Cn2c(-c3ccccc3)cnc2CO1)C1CC1
The “Percent Effect” value of the first is higher: 0.08495% for the first, -24.2% for the second.

First: Cc1ccc(N2C[C@H]3OCC[C@H]3[C@H](C(=O)NCc3ccco3)C2)nn1
Second: O=C(Nc1cccnc1)[C@H]1C[C@@H]2CCN(c3nncs3)C[C@H]2O1.O=C(O)C(F)(F)F.O=C(O)C(F)(F)F
The “Percent Effect” value of the first is lower: 0.2496% for the first, 12.63% for the second.

Going from `Cc1cc(S(=O)(=O)N2CC[C@@H](O)C2)c(Cl)cc1F` to `Cn1ncnc1NS(=O)(=O)c1ccc(F)cc1Cl`, the “Percent Effect” value falls from 1.456% to -0.8831%.

First: O=C(C1CCOC1)N1CCN(Cc2ccncc2)c2ncccc2C1 (stereo not given)
Second: O=C(C1CCOC1)N1CCN(Cc2cccnc2)c2ncccc2C1 (stereo not given)
The “Percent Effect” value of the first is higher: 109.7% for the first, 79.91% for the second.

Compared with `O=C(C1CCOCC1)N1CCN(CC2CC2)c2ncccc2C1`, `O=C(c1ccccn1)N1C[C@@H]2CC[C@H](C1)N(C(=O)CCC1CCCC1)C2` is lower in “Percent Effect” value: -9.379% for the first, -23.02% for the second.

Compared with `CCN1CCN(CCCNC(=O)c2cc3ccc(C)cc3nc2C)CC1`, `CS(=O)(=O)c1ccccc1C(=O)NCCCN1CCc2ccccc2C1` is lower in “Percent Effect” value: 26.08% for the first, 5.39% for the second.

First: CN(C)C1CCN(Cc2cnc(S(C)(=O)=O)n2CC2CCCCC2)C1 (stereo not given)
Second: Cc1cncc(C(=O)N2CCCC3(CCCN3S(C)(=O)=O)C2)c1 (stereo not given)
The “Percent Effect” value of the first is lower: -18.29% for the first, -8.185% for the second.

First: CN1C[C@H]2CN(C(=O)c3ccc4c(c3)OCO4)CCN2C1=O
Second: CN1C(=O)CCCC12CCCN(C(=O)c1ccc3c(c1)OCO3)C2 (stereo not given)
The “Percent Effect” value of the first is lower: 3.165% for the first, 103.5% for the second.

First: CS(=O)(=O)N1CCCC12CCCN(C(=O)c1cc(F)cc(F)c1)C2 (stereo not given)
Second: CN1C(=O)CCCC12CCCN(C(=O)c1cc(F)cc(F)c1)C2 (stereo not given)
The “Percent Effect” value of the first is lower: 3.882% for the first, 108.3% for the second.

First: CS(=O)(=O)N1CCCC12CCCN(C(=O)c1ccc3c(c1)OCO3)C2 (stereo not given)
Second: CN1C(=O)CCCC12CCCN(C(=O)c1ccoc1)C2 (stereo not given)
The “Percent Effect” value of the first is lower: -9.352% for the first, 102.5% for the second.

First: Cc1cc(C)cc(C(=O)N2CCCC3(CCCC(=O)N3C)C2)c1 (stereo not given)
Second: CN1C(=O)CCC12CCCN(C(=O)c1ccoc1)C2 (stereo not given)
The “Percent Effect” value of the first is higher: 101% for the first, 1.769% for the second.

First: CN(CC(C)(C)C)c1ccc(C(=O)NCCCc2ccccn2)cn1
Second: CN(CCCNC(=O)c1ccccc1OCC(N)=O)CC(F)(F)F
The “Percent Effect” value of the first is lower: -1.973% for the first, 8.203% for the second.

Going from `O=C1CCC2(CCCN(C(=O)c3ccoc3)C2)CN1CCc1c[nH]cn1` (stereo not given) to `CCS(=O)(=O)N1CCCC2(COCCN(c3nncs3)C2)C1` (stereo not given), the “Percent Effect” value falls from 2.528% to -5.345%.

Going from `Cc1cc(F)ccc1C(=O)N1C[C@@H]2COC[C@]2(CN(C)C)C1.O=C(O)C(F)(F)F` to `O=C(NCC1CC2(CO1)CN(Cc1cccs1)C2)C1CCC1.O=C(O)C(F)(F)F` (stereo not given), the “Percent Effect” value rises from -5.19% to 112.2%.

Going from `NC(=O)C(NC(=O)c1cc(Br)c[nH]1)c1ccccc1` (stereo not given) to `CS(=O)(=O)c1ccccc1C(=O)NCC1Cc2ccccc2O1` (stereo not given), the “Percent Effect” value falls from 0.3716% to -10.07%.

First: CCN(CCNC(=O)c1ccccc1OCCOC)C1CC1
Second: CCC(C)N(C)CCNC(=O)c1ccccc1OCCOC (stereo not given)
The “Percent Effect” value of the first is lower: 11.11% for the first, 91.86% for the second.

Compared with `CCNC(=O)NC(=O)C(C)Nc1ccccc1OCCOC` (stereo not given), `COCCOc1ccccc1C(=O)NCCN(C)C(C)C` is higher in “Percent Effect” value: 1.487% for the first, 86.22% for the second.

First: COCCOc1ccccc1C(=O)N(C)Cc1ncc(C)c(OC)c1C
Second: COCCCNC(=O)c1ccccc1S(C)(=O)=O
The “Percent Effect” value of the first is lower: -3.129% for the first, 133.8% for the second.

Compared with `Cn1nc(C2CCCC2)c(-c2ccc3c(c2)OCO3)c1N`, `CN(Cc1cc(Cl)ccc1Cl)Cc1ncnn1C` is higher in “Percent Effect” value: -8.229% for the first, 20.54% for the second.

Going from `CCS(=O)(=O)N1CCC2(CC1)CC[C@@]1(C(=O)N(C)C)CN(C(C)=O)C[C@@H]21` to `CC(=O)N1C[C@H]2C3(CCN(S(C)(=O)=O)CC3)CC[C@@]2(C(=O)N(C)C)C1`, the “Percent Effect” value falls from -13.65% to -15.61%.

First: CCS(=O)(=O)N1CCC2(CC1)CC[C@@]1(C(=O)NC)CN(C(C)=O)C[C@@H]21
Second: CNC(=O)[C@@]12CCC3(CCN(S(C)(=O)=O)CC3)[C@@H]1CN(C(C)=O)C2
The “Percent Effect” value of the first is lower: 0.6663% for the first, 110.1% for the second.

First: CNC(=O)[C@@]12CCC3(CCN(S(=O)(=O)C4CC4)CC3)[C@@H]1CN(C(C)=O)C2
Second: CCS(=O)(=O)N1CCC2(CC1)CC[C@@]1(C(=O)N(C)C)CN(C)C[C@@H]21.O=C(O)C(F)(F)F
The “Percent Effect” value of the first is higher: 108% for the first, 4.402% for the second.

Going from `CN(C)C(=O)NCC1CC2(CO1)CN(c1nncs1)C2` (stereo not given) to `O=C(NCC1CC2(CO1)CN(c1nncs1)C2)C1CCC1` (stereo not given), the “Percent Effect” value rises from 109.2% to 113.3%.

First: O=C(O)C(F)(F)F.O=C(O)[C@]12CCCN(Cc3cccs3)C[C@H]1CN(c1ncccn1)C2
Second: O=C(O)C(F)(F)F.O=C(O)C(F)(F)F.c1ccc(OCC2CC3(CCN(c4ncccn4)CC3)CO2)nc1 (stereo not given)
The “Percent Effect” value of the first is lower: 1.756% for the first, 3.683% for the second.

First: O=C(N[C@@H]1CN(Cc2cccs2)[C@@H]2COC[C@@H]21)C1CCC1.O=C(O)C(F)(F)F
Second: O=C(NCC1CC2(CO1)CN(c1ncccn1)C2)C1CCC1 (stereo not given)
The “Percent Effect” value of the first is lower: -6.502% for the first, 124.3% for the second.

Compared with `O=S(=O)(C1CC1)N1CCCC2(COCCN(c3nncs3)C2)C1` (stereo not given), `O=C(C1CCC2(CCN(c3nncs3)CC2)C1)N1CCCC1` (stereo not given) is lower in “Percent Effect” value: 1.243% for the first, -10.32% for the second.

First: CN(Cc1ccccc1)CC1CC2(CO1)CN(c1nncs1)C2 (stereo not given)
Second: Cn1ncnc1NS(=O)(=O)c1ccccc1
The “Percent Effect” value of the first is higher: 4.017% for the first, -4.376% for the second.

Going from `CCOCCCOC(=O)c1ccc2c(c1)[nH]c(=O)n2C` to `CCOCCNC(=O)Cc1cccc(I)c1`, the “Percent Effect” value rises from -4.386% to 3.378%.

Compared with `COc1ncnc(N(C)C)c1NC(=O)Cc1c[nH]c2ccc(F)cc12`, `Cn1ncnc1NCc1ccc(F)cc1` is higher in “Percent Effect” value: -15.56% for the first, 113.5% for the second.

Compared with `C[C@@H]1CN(C(=O)c2ccc(Br)cc2F)CC(C(N)=O)O1` (stereo not given in full), `Cc1nnc(NCc2ccc(Br)cc2)o1` is lower in “Percent Effect” value: -4.259% for the first, -15.89% for the second.

Going from `CCOCCCNC(=O)Cc1cccs1` to `O=C(Cc1cccs1)NCC1(O)CCSCC1`, the “Percent Effect” value falls from 73.09% to 3.486%.

Compared with `Cn1ncnc1NCc1ccc(Cl)cc1`, `Cn1ncnc1NCc1ccc(Br)cc1` is lower in “Percent Effect” value: 106% for the first, 79.22% for the second.

First: Cn1ncnc1NCc1ccccc1Cl
Second: Cn1ncnc1NS(=O)(=O)c1ccc(F)cc1
The “Percent Effect” value of the first is higher: 98% for the first, -13.8% for the second.

Going from `Clc1ccc(CNc2ccc(Cl)cn2)cc1` to `Cn1ccnc1-c1noc(NCc2ccc(Cl)cc2)n1`, the “Percent Effect” value rises from -12.24% to 9.491%.

In the case of `Cn1ccnc1-c1noc(NCc2ccc(Br)cc2)n1`, the “Percent Effect” value is reported as 0.2508%.
